Chlamy TAG: algal TAG accumulation induction; Chlamydomonas reinhardtii TAG, Nile Red fluorescence, 72 h; calls only at 10 µM (by protocol); 44,000 tested, 0.84% active; call rule not given here;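 also: hits raise Nile Red signal meaning more stored TAG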
Calls only. The entries come from a sample that favours hits as a whole.

`Cc1ccc2nc(NC(=O)C3CCCCC3C(=O)O)sc2c1` (stereo unspecified) gave Chlamy TAG inactive.
`O=[N+]([O-])c1ccc(C2Nc3cc(Cl)cc(Cl)c3C3C=CCC32)cc1` (stereo unspecified) gave Chlamy TAG inactive.
CC(C)NCC(=O)NC12CC3CC(CC(C3)C1)C2 was read as Chlamy TAG active.
For CN1CCN(CCCOc2ccc(Br)cc2)CC1 the results were Chlamy TAG active.
Screening COc1ccc(NC(=O)c2ccc(Br)o2)c(OC)c1 returned Chlamy TAG inactive.
CCOc1ccccc1C(=O)Nc1cccc(NC(=O)c2ccccc2OCC)n1 was read as Chlamy TAG inactive.
Screening O=C(NC1CCCC1)c1ccc(CSc2ccccc2)cc1 returned Chlamy TAG inactive.
Screening Cc1ccc(C)c(C(O)=C2C(=O)C(=O)N(CCN(C)C)C2c2ccc(F)cc2)c1 (stereo unspecified) returned Chlamy TAG inactive.
For CCN1CCN(C2CCC(c3ccccc3)CC2)CC1 (stereo unspecified) the results were Chlamy TAG active.
For COc1cc2c(cc1OC)CN(Cc1ccc(N(C)C)cc1)CC2 the results were Chlamy TAG inactive.
COc1ccc(C(=O)Nc2ccc3c(c2)C(=O)N(C)C3=O)cc1[N+](=O)[O-] was read as Chlamy TAG inactive.
N#CC(=Cc1cccc(F)c1)c1nc(-c2ccc(Cl)cc2)cs1 was read as Chlamy TAG inactive.
`COc1cc(OC)c(OC)cc1CN1CCN(Cc2cccc(Cl)c2)CC1` gave Chlamy TAG inactive.
Screening O=C(Nc1ccc(Cl)c(Cl)c1)[C@@H]1C2C=CC(C2)[C@@H]1C(=O)O (stereo partly specified) returned Chlamy TAG inactive.
Screening O=C(c1ccc(CN2CCc3ccccc3C2)cc1)N1CCN(c2ccccc2F)CC1 returned Chlamy TAG active.
For CC1(C)[C@H]2CC=C(CN3CCN(c4ccccc4F)CC3)[C@@H]1C2 the results were Chlamy TAG inactive.
For COc1cccc(OCCOC(=O)Nc2cccc(Cl)c2)c1 the results were Chlamy TAG inactive.
Screening Brc1ccc(CN2CCN(c3ccccn3)CC2)cc1 returned Chlamy TAG inactive.
Screening Cc1cc(Br)ccc1OCCCN1CCCC1 returned Chlamy TAG inactive.
Screening CCOc1ccc(NC(=O)CSc2nc(-c3ccccc3)cc(=O)[nH]2)cc1 returned Chlamy TAG inactive.
For COc1ccc(-c2nc3cc(NC(=O)c4ccccc4)ccc3o2)cc1 the results were Chlamy TAG inactive.
For C=CCc1cc(Cl)ccc1OCCN1CCN(C)CC1 the results were Chlamy TAG active.
O=C(CC(=O)Nc1nc(C23CC4CC(CC(C4)C2)C3)cs1)NCc1ccccc1 was read as Chlamy TAG inactive.
`Cc1ccc(C)c(N2CCN(CC3CC4C=CC3C4)CC2)c1` (stereo unspecified) gave Chlamy TAG active.
For CC(=O)N(C)c1ccc(NS(=O)(=O)c2ccccc2)cc1 the results were Chlamy TAG inactive.
Screening Cc1cccc(OCC(=O)Nc2cccc3c2CCCC3)c1 returned Chlamy TAG inactive.
For CSc1ccc(/C=C/C(=O)c2ccco2)cc1 the results were Chlamy TAG inactive.
c1ccc(N2CCN(Cc3ccco3)CC2)cc1 was read as Chlamy TAG inactive.
For c1coc(CN2CCN(C3CCCCCC3)CC2)c1 the results were Chlamy TAG active.
Screening O=C(Nc1cccc2c1CCCC2)C(Cl)Cl returned Chlamy TAG inactive.
For OC1CCN(CC2CC3C=CC2C3)CC1 (stereo unspecified) the results were Chlamy TAG inactive.
`Cc1cc(Br)ccc1OCCN1CCN(C)CC1` gave Chlamy TAG inactive.
`CCOc1ccccc1NC(=O)CN(c1ccccc1OC)S(=O)(=O)c1ccc(C)cc1` gave Chlamy TAG inactive.
O=C(Nc1ccc(N2CCN(C(=O)c3ccccc3)CC2)cc1)c1ccc(Cl)cc1Cl was read as Chlamy TAG active.
Screening NC(=O)C1CCN(Cc2c(F)cccc2Cl)CC1 returned Chlamy TAG inactive.
Screening O=C(Nc1ccc(S(=O)(=O)Nc2cccc(Cl)c2Cl)cc1)c1ccc([N+](=O)[O-])cc1 returned Chlamy TAG inactive.
COc1ccc(CN2CCN(Cc3ccc(OC)c(OC)c3)CC2)cc1 was read as Chlamy TAG inactive.
For Cc1cccc(C)c1NC(=O)c1ccc(-c2cccc(Cl)c2Cl)o1 the results were Chlamy TAG inactive.
O=C(Nc1ccc2oc(-c3cccnc3)nc2c1)c1ccncc1 was read as Chlamy TAG inactive.
Screening CN1CC=C(CNc2cccc3c2CCCC3)CC1 returned Chlamy TAG active.
`CCN1CCC(N2CCN(c3ccc(Cl)cc3)CC2)CC1` gave Chlamy TAG active.
For CCCN1CCC(N2CCN(c3ccc([N+](=O)[O-])cc3)CC2)CC1 the results were Chlamy TAG inactive.
For COc1ccc(N2CCN(Cc3cccnc3)CC2)cc1 the results were Chlamy TAG inactive.
For O=C(Cc1ccc(Cl)cc1)Nc1ccc(N2CCN(C(=O)c3ccccc3)CC2)cc1 the results were Chlamy TAG inactive.
CN(C)c1ccc2c(c1)OC(N)=C(C#N)C2c1cc(Br)cs1 (stereo unspecified) was read as Chlamy TAG inactive.
CC(C)(CO)NCC(O)Cn1c2ccc(Cl)cc2c2cc(Cl)ccc21 (stereo unspecified) was read as Chlamy TAG inactive.
O=C(CN1CCN(c2ccc([N+](=O)[O-])cc2)CC1)Nc1ccc(Br)cc1 was read as Chlamy TAG inactive.
Screening O=C(CN(c1cccc(Cl)c1Cl)S(=O)(=O)c1ccccc1)Nc1ccc(F)cc1F returned Chlamy TAG inactive.
Screening Cc1ccc(NC(=O)CN2CCN(c3ccc(F)cc3)CC2)cc1 returned Chlamy TAG inactive.
